PubChem BioAssay (EPA / NIEHS)
Activity calls are given as the source filed them. The calls were made as follows: active = hit-call score of the fitted dose curve at least 0.9, where 1 is the maximum; inactive = score below 0.9.

Legend:
[1] = ATG_CRE_CIS: Attagene CIS-FACTORIAL HepG2 Assay for human cAMP Responsive Element (CRE) binding protein 3 (AID 2282926); details: HepG2 CRE cis-reporter, Attagene multiplexed mRNA; actives raise or lower the signal
In short: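 Endogenous CRE-binding activity in HepG2 is reported through a cis-regulated transfected reporter. Following a day of exposure, mRNA levels are determined by reverse transcription PCR and fluorescent fragment analysis; fits run in both directions versus DMSO.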

[2] = target: CCAAT/enhancer-binding protein beta (Homo sapiens) (UniProt P17676); assay: ATG_C_EBP_CIS: Attagene CIS-FACTORIAL HepG2 Assay for human CCAAT/Enhancer Binding Protein (C/EBP) beta (AID 2282927); details: HepG2 Attagene cis-factorial transcription factor reporter; actives raise or lower the signal
Chain of CCAAT/enhancer-binding protein beta (Homo sapiens) (P17676 whole entry, looked up, the tested form may be a part): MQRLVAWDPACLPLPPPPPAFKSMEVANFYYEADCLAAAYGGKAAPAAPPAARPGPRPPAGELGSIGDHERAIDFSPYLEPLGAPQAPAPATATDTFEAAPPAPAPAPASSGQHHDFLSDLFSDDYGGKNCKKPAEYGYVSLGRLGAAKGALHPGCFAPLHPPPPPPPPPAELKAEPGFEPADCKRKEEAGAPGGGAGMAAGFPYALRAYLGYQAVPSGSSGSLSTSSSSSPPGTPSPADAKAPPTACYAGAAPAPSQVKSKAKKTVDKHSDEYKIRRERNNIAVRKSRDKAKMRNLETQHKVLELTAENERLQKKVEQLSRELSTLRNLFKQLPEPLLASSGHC
In short: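 Chemical-treated HepG2 cells (24 h) bearing cis-regulated reporter constructs were processed for total RNA, then reverse transcription, PCR amplification, fluorescent primer extension and fragment analysis; gain- and loss-of-signal were fitted against DMSO.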

[3] = ATG_CMV_CIS: Attagene CIS-FACTORIAL HepG2 Assay for human CMV (Internal Marker) (AID 2282928); details: HepG2 CMV promoter reporter, transcription factor profiling; actives raise or lower the signal;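 also: endpoint acts as a background internal control marker rather than a target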
In short: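 Endogenous transcription factor activity read in HepG2 via transfected cis-promoter reporter units. After 24 h dosing, reporter mRNA measured by RT-PCR/capillary electrophoresis; gain or loss of signal fit relative to DMSO.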

[4] = ATG_DR4_LXR_CIS: Attagene CIS-FACTORIAL HepG2 Assay for human Liver X Receptor (LXR), DR4 submotif (AID 2282929); details: HepG2 Attagene DR4 cis-reporter, mRNA transcription; actives raise or lower the signal
In short: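 After transient transfection with multiplexed cis-promoter reporter units, HepG2 cells received test chemicals for 24 h. Reporter mRNA induction, detected by fluorescence after RT-PCR and capillary electrophoresis, was scored relative to DMSO.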

[5] = target: Aryl hydrocarbon receptor (Homo sapiens) (UniProt P35869); assay: ATG_Ahr_CIS: Attagene CIS-FACTORIAL HepG2 Assay for human Aryl Hydrocarbon Receptor (Ahr) (AID 2282930); details: HepG2 AhR cis-factorial reporter transcription; actives raise or lower the signal
Chain of Aryl hydrocarbon receptor (Homo sapiens) (P35869 whole entry, looked up): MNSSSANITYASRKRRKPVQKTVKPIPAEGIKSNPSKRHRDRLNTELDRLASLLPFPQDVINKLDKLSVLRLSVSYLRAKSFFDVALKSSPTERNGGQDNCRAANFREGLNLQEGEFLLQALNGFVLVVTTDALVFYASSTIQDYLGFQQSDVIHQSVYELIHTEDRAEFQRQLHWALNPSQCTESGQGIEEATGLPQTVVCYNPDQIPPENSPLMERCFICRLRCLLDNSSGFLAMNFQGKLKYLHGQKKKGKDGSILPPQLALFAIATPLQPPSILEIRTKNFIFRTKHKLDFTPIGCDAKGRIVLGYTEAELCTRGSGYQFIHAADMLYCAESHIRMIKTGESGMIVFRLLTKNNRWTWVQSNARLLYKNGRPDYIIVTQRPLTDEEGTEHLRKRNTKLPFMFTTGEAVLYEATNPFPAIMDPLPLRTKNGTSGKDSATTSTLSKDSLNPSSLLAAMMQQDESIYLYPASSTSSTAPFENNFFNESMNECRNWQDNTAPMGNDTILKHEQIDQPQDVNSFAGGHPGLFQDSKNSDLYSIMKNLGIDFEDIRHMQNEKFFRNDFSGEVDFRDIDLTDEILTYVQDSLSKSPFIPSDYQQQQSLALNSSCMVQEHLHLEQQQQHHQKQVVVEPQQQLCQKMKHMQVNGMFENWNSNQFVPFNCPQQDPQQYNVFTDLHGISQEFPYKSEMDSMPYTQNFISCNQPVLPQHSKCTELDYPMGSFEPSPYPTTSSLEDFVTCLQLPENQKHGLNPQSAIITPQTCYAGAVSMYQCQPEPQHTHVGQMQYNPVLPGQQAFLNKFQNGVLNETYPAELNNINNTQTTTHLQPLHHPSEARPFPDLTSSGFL
In short: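 Following 24 h of chemical dosing, transfected HepG2 liver cells with cis-driven reporter units were lysed for RNA; reporter mRNA was quantified via RT-PCR and capillary electrophoresis, and responses fitted bidirectionally from DMSO.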

[6] = ATG_AP_1_CIS: Attagene CIS-FACTORIAL HepG2 Assay for human Activator Protein 1 (AP-1) (AID 2282931); details: HepG2 Attagene cis-factorial AP-1 reporter mRNA; actives raise or lower the signal
In short: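 After 24 h incubation with test chemical, RNA from transfected HepG2 cells was reverse-transcribed, amplified, fluorescently labelled and digested before capillary electrophoresis. Reporters were driven by cis-regulatory promoters; activity fitted bidirectionally versus DMSO.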

[7] = ATG_AP_2_CIS: Attagene CIS-FACTORIAL HepG2 Assay for human Activator Protein 2 (AP-2) (AID 2282932); details: HepG2 AP-2 cis-reporter, Attagene transcription factor profiling; actives raise or lower the signal
In short: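 Bidirectional curve fitting against DMSO was applied to reporter mRNA signals from HepG2 cells 24 h after dosing. Cis-promoter reporter units, transiently transfected, were read by RT-PCR plus capillary electrophoresis.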

[8] = ATG_BRE_CIS: Attagene CIS-FACTORIAL HepG2 Assay for human Bone Morphogenetic Protein (BMP) Response Element (BRE) (AID 2282933); details: HepG2 BMP response element reporter, Attagene transcription factor profiling; actives raise or lower the signal
In short: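 Multiplexed cis-reporter assay, HepG2, 24 h exposure. mRNA from reporter units quantified via RT-PCR/CE; DMSO baseline; bidirectional curve fit.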

[9] = target: Transcription factor E2F1 (Homo sapiens) (UniProt Q01094); assay: ATG_E2F_CIS: Attagene CIS-FACTORIAL HepG2 Assay for human E2F Transcription Factor 1 (AID 2282935); details: HepG2 Attagene cis-reporter, E2F reporter RNA transcripts; actives raise or lower the signal
Chain of Transcription factor E2F1 (Homo sapiens) (Q01094 whole entry, looked up): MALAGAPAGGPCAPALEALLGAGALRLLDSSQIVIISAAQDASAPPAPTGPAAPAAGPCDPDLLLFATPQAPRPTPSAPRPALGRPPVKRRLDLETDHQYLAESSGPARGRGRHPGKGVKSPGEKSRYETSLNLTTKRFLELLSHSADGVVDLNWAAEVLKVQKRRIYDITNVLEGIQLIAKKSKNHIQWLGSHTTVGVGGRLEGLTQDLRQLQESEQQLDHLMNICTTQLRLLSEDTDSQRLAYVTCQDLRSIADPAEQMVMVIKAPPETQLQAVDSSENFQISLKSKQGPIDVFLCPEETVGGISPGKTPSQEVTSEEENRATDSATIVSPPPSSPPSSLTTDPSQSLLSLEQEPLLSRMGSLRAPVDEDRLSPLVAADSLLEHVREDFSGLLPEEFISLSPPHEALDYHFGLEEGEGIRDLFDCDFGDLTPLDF
In short: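 Multiplexed cis-reporter assay: HepG2, transient transfection, 24 h dosing, mRNA quantitation by labeled RT-PCR and CE.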

[10] = ATG_E_Box_CIS: Attagene CIS-FACTORIAL HepG2 Assay for human Enhancer Box (E-box) (AID 2282936); details: HepG2 E-box cis-reporter transcription, actives raise or lower the signal
In short: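 Multiplexed CIS reporter system in transiently transfected HepG2 cells measures native transcription factor activity. Reporter RNA after 24 h exposure is profiled by RT-PCR-capillary electrophoresis.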

[11] = ATG_EGR_CIS: Attagene CIS-FACTORIAL HepG2 Assay for human Early Growth Response 1 (EGR1) (AID 2282938); details: HepG2 Attagene CIS-FACTORIAL EGR reporter mRNA; actives raise or lower the signal
In short: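 Fluorescent capillary-electrophoresis signal of reporter cDNA fragments serves as read-out. HepG2 cells bear transiently transfected cis-promoter reporter units and are exposed 24 h; gain- or loss-of-signal is fitted against DMSO.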

[12] = ATG_M_19_CIS: Attagene CIS-FACTORIAL HepG2 Assay for M19 Transcription Factor (Internal Marker) (AID 2282939); details: HepG2 Attagene CIS-FACTORIAL M19 internal marker reporter; actives raise or lower the signal
In short: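 Signals come from fluorescence of labelled reporter-specific PCR fragments resolved by capillary electrophoresis, following 24 h treatment of HepG2 cells transfected with cis-promoter reporter units; activity was fitted in both directions relative to DMSO.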

[13] = ATG_ERE_CIS: Attagene CIS-FACTORIAL HepG2 Assay for Estrogen Response Element (ERE) (AID 2282940); details: HepG2 ERE cis-reporter, Attagene RNA transcript; actives raise or lower the signal
In short: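 Fluorescence of capillary-separated, FAM-labelled reporter cDNA fragments indicates reporter mRNA levels in HepG2 cells exposed to chemicals for 24 h. Transient transfection with cis-regulated units; data fitted in both directions against DMSO.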

[14] = target: Hepatocyte nuclear factor 3-beta (Homo sapiens) (UniProt Q9Y261); assay: ATG_FoxA2_CIS: Attagene CIS-FACTORIAL HepG2 Assay for human Forkhead box A2 (FOXA2) (AID 2282942); details: HepG2 cis-reporter transcription factor activity, 24 h; actives raise or lower the signal
Chain of Hepatocyte nuclear factor 3-beta (Homo sapiens) (Q9Y261 whole entry, looked up, the tested form may be a part): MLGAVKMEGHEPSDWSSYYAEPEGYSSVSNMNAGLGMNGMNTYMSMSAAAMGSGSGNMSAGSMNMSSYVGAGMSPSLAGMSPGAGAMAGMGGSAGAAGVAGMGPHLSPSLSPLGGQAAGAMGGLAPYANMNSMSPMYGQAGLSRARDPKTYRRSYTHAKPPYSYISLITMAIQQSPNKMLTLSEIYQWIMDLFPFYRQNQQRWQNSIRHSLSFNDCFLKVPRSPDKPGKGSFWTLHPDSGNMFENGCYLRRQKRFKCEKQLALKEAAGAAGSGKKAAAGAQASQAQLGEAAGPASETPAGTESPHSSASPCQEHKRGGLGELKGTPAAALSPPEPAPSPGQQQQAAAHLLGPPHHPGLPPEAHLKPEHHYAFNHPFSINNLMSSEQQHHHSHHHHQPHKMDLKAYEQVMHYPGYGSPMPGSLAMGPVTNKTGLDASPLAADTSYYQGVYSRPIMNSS
In short: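 Fluorescence signal of reporter cDNA fragments, separated by capillary electrophoresis, reflects endogenous transcription factor activity in transfected HepG2 after 24 h. Both increases and decreases fitted against DMSO.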

[15] = ATG_FoxO_CIS: Attagene CIS-FACTORIAL HepG2 Assay for human Forkhead box O (FoxO) (AID 2282943); details: HepG2 Attagene cis-reporter, FoxO element, mRNA; actives raise or lower the signal
In short: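 24 h chemical exposure, HepG2 with transient cis-MRTU transfection. RNA extraction, oligo(dT) RT, reporter-specific PCR, primer-extension labelling, HpaI digestion, CE fragment analysis; bidirectional fit, DMSO baseline.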

[16] = ATG_GATA_CIS: Attagene CIS-FACTORIAL HepG2 Assay for human GATA Binding Protein (AID 2282944); details: HepG2 GATA cis-element reporter, Attagene multiplex mRNA; actives raise or lower the signal
In short: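 After transfecting HepG2 cells with multiple cis-regulated reporter units, chemicals are dosed for 24 h; isolated RNA undergoes RT-PCR and fluorescent labeling before capillary electrophoresis, with activity expressed against DMSO.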

[17] = ATG_GLI_CIS: Attagene CIS-FACTORIAL HepG2 Assay for human Zinc Finger Protein GLI1 (AID 2282945); details: HepG2, Attagene cis-factorial reporter mRNA, GLI element; actives raise or lower the signal
In short: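 HepG2 cells transiently transfected with cis-promoter multiplexed reporter units report endogenous transcription factor activity. After 24 h chemical exposure, reporter mRNA was quantified by RT-PCR, 6-FAM labelling, HpaI digestion and capillary electrophoresis, with bidirectional fitting against DMSO.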

[18] = ATG_M_61_CIS: Attagene CIS-FACTORIAL HepG2 Assay for M61 Transcription Factor (Internal Marker) (AID 2282937); details: HepG2 Attagene CIS-FACTORIAL M61 internal marker reporter; actives raise or lower the signal
In short: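 Using transiently transfected HepG2 liver cells, reporter transcript levels were assessed 24 h post-dosing by RT-PCR and capillary electrophoresis. Changes in either direction were fitted relative to DMSO controls.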

[19] = ATG_Ets_CIS: Attagene CIS-FACTORIAL HepG2 Assay for human Erythroblast Transformation Specific (ETS) (AID 2282941); details: HepG2 ETS cis-reporter transcription, actives raise or lower the signal
In short: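 Steps: transfect HepG2 with multiple reporter units; treat compound 24 h; isolate RNA, DNase-treat, reverse-transcribe; PCR-amplify, label with 6-FAM, digest with HpaI; separate by capillary electrophoresis. Activity fitted both directions versus DMSO.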

[20] = target: Retinoic acid receptor alpha (Homo sapiens) (UniProt P10276); assay: ATG_DR5_RAR_CIS: Attagene CIS-FACTORIAL HepG2 Assay for human Retinoic Acid Receptor Alpha (RARE), DR5 submotif (AID 2282934); details: HepG2 Attagene cis-factorial RARE DR5 reporter, mRNA; actives raise or lower the signal
Chain of Retinoic acid receptor alpha (Homo sapiens) (P10276 whole entry, looked up): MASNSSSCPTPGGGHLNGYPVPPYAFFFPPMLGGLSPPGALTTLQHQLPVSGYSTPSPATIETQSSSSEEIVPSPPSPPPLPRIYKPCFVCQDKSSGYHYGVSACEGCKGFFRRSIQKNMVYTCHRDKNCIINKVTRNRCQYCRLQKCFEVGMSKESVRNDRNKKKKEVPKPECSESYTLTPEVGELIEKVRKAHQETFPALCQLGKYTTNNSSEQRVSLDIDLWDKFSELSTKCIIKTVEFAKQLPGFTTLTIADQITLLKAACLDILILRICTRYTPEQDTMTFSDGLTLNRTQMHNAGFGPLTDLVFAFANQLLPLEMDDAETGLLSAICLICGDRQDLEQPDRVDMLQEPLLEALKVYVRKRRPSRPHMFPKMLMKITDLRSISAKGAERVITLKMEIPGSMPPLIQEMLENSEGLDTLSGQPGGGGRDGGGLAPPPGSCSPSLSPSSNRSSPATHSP
In short: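 Transfected HepG2 reporter cells are exposed to chemicals for 24 h. Then RNA is extracted and the DR5 element reporter transcript is measured by RT-PCR and capillary electrophoresis, with bidirectional curve fitting relative to DMSO.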

Measured: AC50

CCC(C(=O)NC(N)=O)c1ccccc1 (stereo unspecified)
not listed: [18] | [19] | [20]
inactive: all other assays above

COCCOCCOCCOCCOCCO
not listed: [13] | [19] | [20]
inactive: all other assays above

CC(=O)O[C@H](CC(=O)[O-])C[N+](C)(C)C
not listed: [10] | [11] | [15] | [16] | [20]
inactive: all other assays above

Cc1ncc([N+](=O)[O-])n1C
not listed: [8] | [13] | [20]
inactive: all other assays above

CC(=O)/C=C/C1=C(C)CCCC1(C)C
not listed: [10] | [20]
inactive: all other assays above

O=C(O)C[C@H](O)C[C@H](O)/C=C/c1c(C2CC2)nc2ccccc2c1-c1ccc(F)cc1
active: [13] 11.6 µM
not listed: [8] | [20]
inactive: all other assays above

CCCc1c(OCCCOc2ccc(OCC(=O)O)cc2)ccc(C(C)=O)c1O
active: [3] 64.1 µM | [8] 137 µM | [11] 31.8 µM | [13] 0.365 µM
not listed: [10] | [20]
inactive: all other assays above

CC(=O)c1c(C)cc(C(C)(C)C)cc1C
not listed: [8] | [10] | [13] | [19]
inactive: all other assays above
